The record followed here is ChEMBL document CHEMBL4513216, “Probing the Open Global Health Chemical Diversity Library for Multistage-Active Starting Points for Next-Generation Antimalarials” (ACS Infect Dis, 2020).

Among all 69,000 compounds or so, about 8,600 (12%) showed an effect of 50% or more. The sample as a whole holds a higher share of strong results than the screen did.

The subject of this test is Plasmodium berghei. Nature of the test: Screen against P. berghei liver stage (PbLuc), transformed with Luciferase, at 10uM. It is filed as functional, HepG2. The note with it: tested at 10 uM.
For `CCc1nn(C)c2[nH]nc(NC(=O)c3cccnc3NC(C)C)c12`, the INHIBITION is reported as 36.3%. The figure for `COc1cccc(C(=O)N(C)C(C)c2c(C)n[nH]c2C)c1OC` (centres undefined) is 12.6%. As to `CN(Cc1cnn(C)c1)C(=O)c1cc(C(F)(F)F)n(C)n1`, the INHIBITION is given as 36.6%. Take `O=C1CC2(CCCCN2C(=O)c2ccsc2)CN1CC1CC1` (centres undefined): the INHIBITION is given as 37.4%. The same measure for `O=S(=O)(Cc1ccccc1Cl)CC(O)CO` (centres undefined): 27%. Regarding `CN(CC(N)=O)Cc1csc(-c2ccc(F)cc2)n1`, the INHIBITION turned out to be -0.991%.

Consider `CC(=O)N1CCN(C(=O)CN2CCCC2Cn2nc(C)cc2C)CC1` (centres undefined), for which the INHIBITION was determined as -14.6%.

Consider `CCN1CC(NC(=O)Nc2nc(C)n(C(C)C)n2)CC1=O` (centres undefined), for which the INHIBITION is given as 64.4%. The figure for `CC(=O)N1CCCC1c1cccc(Cc2ccccc2F)n1` (centres undefined) is 14.8%; for `O=C1NC2(CCN(C(=O)CN3CCOCC3)CC2)Nc2ccc(Cl)cc21` it is 23.75%.

Take `COCCN1CC[C@H](OC)[C@@H]1Cc1ccccc1`: the INHIBITION is 10%. The same measure for `COC(=O)c1cnn(-c2cc(Oc3cccc(C)c3)ncn2)c1N`: 72%.

With `CC(C(=O)N1CCC(Nc2cccnn2)CC1)n1cccn1` (centres undefined), the INHIBITION is 45.7%. The same measure for `Cc1n[nH]c(C)c1CCC(=O)NCC1(O)CCN(c2ccccn2)C1` (centres undefined): 3.48%; for `Clc1ccc(OCCCN2CCOC(Cn3cncn3)C2)cc1` (centres undefined): 66.2%. As for `COc1cccc(CN2CCCCC2Cn2nc(C)nc2C)c1` (centres undefined), the INHIBITION was -59.4%. The figure for `Cc1c(NC(=O)CN(C)S(C)(=O)=O)cccc1OC1CCCC1` is -28.2%; for `CC(C)N(CC(C)(C)O)C(=O)NC1CC1` it is 23.5%. The figure for `Cc1c[nH]c(CN(C)C(C(=O)O)c2c(F)cccc2OC(C)C)n1` (centres undefined) is 58.2%; for `CN1CCc2[nH]nc(C(=O)N3CCC4(CCCO4)CC3)c2C1` it is 71.2%.

As for `CSC(C)(C)CNC(=O)NC(c1nnc2n1CCC2)C(C)C` (centres undefined), the INHIBITION is reported as 21.5%.

`CC1(NC(=O)CNC(=O)C(C)(C)C)CCc2ccccc2C1` (centres undefined): the INHIBITION is listed as -2.43%. The figure for `CCOC(=O)CCNC(=O)N1CCCC(CNC(=O)c2ccco2)C1` (centres undefined) is 15.7%; for `CC(C)c1nc(CNCC2CCCN2c2cccnn2)cs1` (centres undefined) it is -16.8%. The figure for `CCOc1cc(CN(C)CC(=O)O)ccc1OC(F)F` is 21%; for `Cc1cc(C)n(CC2CCCN2C(=O)c2ccnc(N(C)C)c2)n1` (centres undefined) it is 3.73%. As for `c1cc(CC2CCCNC2)nc(NCCc2cnccn2)c1` (centres undefined), the INHIBITION is 32.3%. The same measure for `CC(c1nc(C2CC2)no1)N1CCN(CCN2CCCC2=O)CC1` (centres undefined): -65.2%; for `Cc1noc(C)c1CN1CCCC2(CCN(C(=O)N3CCOCC3)C2)C1` (centres undefined): 26%.

As to `CC(C)[C@H]1CN(c2ccncc2)C[C@@H]1NS(=O)(=O)N(C)C`, the INHIBITION was 76.8%. For `COCc1cc(N(C)CCc2c(C)n[nH]c2C)ncn1`, the INHIBITION came out at 26.7%. The figure for `CCc1nccn1CCCNc1nccc(-c2c(C)nn(C)c2C)n1` is 65.2%; for `Cc1cccc(CNc2ccc(C(=O)N3CCC(CO)CC3)cc2)c1` it is 38.3%; for `CC(C)c1nccn1C1CCCN(C(=O)CN(C)C2CC2)C1` (centres undefined) it is 19.6%.

For the compound `CCCN(CCC)c1ncc(S(=O)(=O)c2ccccc2)c(N)n1`, the INHIBITION was 52.4%. The figure for `CN(Cc1ccsc1)C(=O)CN1CCc2c(ncn2C)C1` is -1.15%; for `CCCN(Cc1nc2ccccc2[nH]1)Cc1ccccc1OC` it is 82.3%. The same measure for `O=C(COc1ccc2c(c1)OCC2O)NCc1ccco1` (centres undefined): 10.6%; for `COC1C[C@@H]2CN(C(=O)c3cc4cccc(F)c4[nH]3)C[C@@H]2C1` (some centres undefined): -14.379%. As to `O=C(CCn1c(C(F)(F)F)cc2cccnc21)N1CCC(O)CC1`, the INHIBITION was determined as 29.2%. For the compound `Cc1ccc(S(=O)(=O)N2C[C@H]3C[C@H](NC(=O)c4ccnn4C)[C@H]3C2)cc1`, the INHIBITION came to 77.9%. The same measure for `CN(C)C(=O)N1C[C@H](Oc2ccccn2)[C@H]2OCCC[C@H]21`: -6.32%.

For `OC(CN1CCN(Cc2nnc(C3CC3)o2)CC1)c1ccccc1` (centres undefined), the INHIBITION stood at -7.06%. The same measure for `COc1ccc(CNc2cnn(CC(F)F)c2)cc1`: 64.9%; for `COc1ccc(CNC(=O)NC(C)(C(=O)O)c2ccco2)cc1F` (centres undefined): 53.9%. As to `OC1(CNCc2ccc(F)c(C(F)(F)F)c2)CCOC1` (centres undefined), the INHIBITION is 3.69%. The same measure for `Cc1oncc1C(=O)N1CC[C@H]2[C@H](C[C@@H](CN3CCCC3)N2C)C1`: 16.6%; for `CN1CCC(Cc2nc(-c3cnccn3)n(Cc3ccccc3)n2)CC1`: -14.3%; for `CN1CCN(CC(NCc2ccc(F)c(F)c2)c2ccccc2)CC1` (centres undefined): 8.31%. The figure for `Cc1ncncc1-c1ccnc(N(C)C)n1` is 4.08%; for `Cc1cc(C(=O)N2CCn3cc(CN4CCCCC4)nc3C2)no1` it is 17.1%. The same measure for `O=C(c1ccncc1)N1CCC2(CC1)CCN(Cc1ccccn1)C2=O`: 14.6%.

For `Cc1ccc(C(=O)N2CCCCC2CN(C)C)cc1` (centres undefined), the INHIBITION came out at 21.8%.

For `CN1CCN(C(=O)c2cn(-c3ccc(C(F)(F)F)cn3)nn2)CC1`, the INHIBITION turned out to be 59.1%.
